{"source": "PubChem BioAssay", "note": "A number with no mark means an inactive call. Active and inactive are the calls of the source. No rule for the calls is given here.", "data": [{"biological_target": "L-lactate dehydrogenase (Plasmodium falciparum (isolate CDC / Honduras)) (UniProt Q27743)", "sequence (Q27743 whole entry, looked up)": "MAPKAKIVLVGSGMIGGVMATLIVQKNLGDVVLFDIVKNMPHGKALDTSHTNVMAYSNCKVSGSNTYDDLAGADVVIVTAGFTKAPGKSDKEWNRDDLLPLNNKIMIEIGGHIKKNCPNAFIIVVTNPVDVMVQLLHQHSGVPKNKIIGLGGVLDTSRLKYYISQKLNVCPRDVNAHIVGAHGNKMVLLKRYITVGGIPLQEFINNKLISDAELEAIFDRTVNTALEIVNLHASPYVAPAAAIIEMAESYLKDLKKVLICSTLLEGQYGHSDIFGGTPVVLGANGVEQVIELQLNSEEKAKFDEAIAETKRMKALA", "assay": "PfLDH activity inhibition – cell lysate, 3D7 strain, counter-screen for P. falciparum growth inhibition project (AID 2304);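 also: 0% = vehicle and 100% = reference inhibitor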", "details": "P. falciparum 3D7 crude extract, LDH APAD/NBT absorbance; at 2 µM; stronger effect = higher value", "units": {"inhibition": "%"}, "values": [{"smiles": "Nc1nc(N)c2c(ccn2Cc2cc3c(cc2Cl)OCO3)n1", "inhibition": -3}, {"smiles": "O=C(Nc1ccc(S(=O)(=O)NCCCN2CCOCC2)cc1)c1cc(-c2ccccc2)n[nH]1", "inhibition": 1}, {"smiles": "Cn1nc(-c2cccc(CN[C@@H]3CCc4ccc(O)cc43)c2)c2cnc(NCCCN3CCCC3)nc21", "inhibition": -3}, {"smiles": "CCOc1ccc2c(NN=Cc3c4ccccc4cc4ccccc34)cc(C)nc2c1", "inhibition": 0}, {"smiles": "Cc1[nH]c(C)c([N+](=O)[O-])c(=O)c1-c1ccc(Oc2ccccc2)cc1", "inhibition": 3}, {"smiles": "O=C(Cc1cnc[nH]1)Nc1cccc(-c2ccc(-c3nc4ccc(C(F)(F)F)cc4[nH]3)cc2)c1", "inhibition": -1}, {"smiles": "O=C(CCc1cnc[nH]1)Nc1cccc(-c2cccc(-c3nc4ccc(C(F)(F)F)cc4[nH]3)c2)c1", "inhibition": 7}, {"smiles": "Cc1[nH]c(C)c(-c2cccc(-c3ccc(OC(F)(F)F)cc3)c2)c(=O)c1Br", "inhibition": 0}, {"smiles": "FC(F)(F)c1cccc2c(NN=Cc3ccccc3)ccnc12", "inhibition": -4}, {"smiles": "Cc1ccc(-n2c(=O)c3c(n4c(SC(C)C)nnc24)-c2ccccc2CC32CCCCC2)cc1", "inhibition": 0}, {"smiles": "Cc1cccc(-c2nc3[nH]c(=O)cc(NC(=O)C(C)C)n3n2)c1", "inhibition": 0}, {"smiles": "Cc1noc(-c2ccc(N3CCC(C(=O)N4CCN(C(C)C)CC4)CC3)cc2)n1", "inhibition": -5}, {"smiles": "Cc1ccc(NC(=S)N2CCCN(CCCCCNC(=O)/C=C/c3ccc(Cl)c(Cl)c3)CC2)cc1Cl", "inhibition": 5}, {"smiles": "Cc1cc(NC(=O)c2cccs2)ccc1OC1CCN(Cc2ccc(C#N)cc2)CC1", "inhibition": 4}, {"smiles": "CN(CCCNC(=S)NC12CC3CC(CC(C3)C1)C2)CCCNc1ccnc2cc(Cl)ccc12", "inhibition": 8}, {"smiles": "Cc1cc(C(=O)Nc2ccc3c(c2)CCN3C2CCN(Cc3cccc4cc[nH]c34)C2)no1", "note": "(stereo not given)", "inhibition": 1}, {"smiles": "CC(C)CCNCc1ccc(OCc2cccc(C(=O)Nc3ccccc3)c2)c(I)c1", "inhibition": 0}, {"smiles": "Cc1nc2nc(N)nc(N)c2c(C)c1Cc1c(Cl)cccc1Cl", "inhibition": -1}, {"smiles": "CC(=O)Nc1ccc(C(=O)Nc2cccc(-c3ccc(-c4nc5ccc(C(F)(F)F)cc5[nH]4)cc3)c2)cn1", "inhibition": -3}, {"smiles": "CC1(C)N=C(N)N=C(N)N1OCc1cc2ccccc2cc1CON1C(N)=NC(N)=NC1(C)C", "inhibition": -5}, {"smiles": "Cc1cccc(CNc2nc(C)cc(NCCC(=O)NCCOc3ccccc3)n2)c1", "inhibition": 0}, {"smiles": "COc1cc2nc(SCCCC#N)n(C3CCCCCC3)c(=N)c2cc1OC", "inhibition": 0}, {"smiles": "COc1ccc(-c2cccc(NC(=O)c3cccc(C#N)c3)c2)cc1CN(C)CCO", "inhibition": -7}, {"smiles": "N#Cc1cccc(CNC(=O)c2cccc(Nc3ccnc4ccc(F)cc34)c2)c1", "inhibition": 0}, {"smiles": "O=C(c1cc2c(s1)-c1cccc(Cl)c1SC2)N1CCN(c2ccncc2)CC1", "inhibition": 1}, {"smiles": "O=C(Nc1ccc(C(=O)OCC2CCCCC2)cc1)N[C@@H](Cc1ccc(O)cc1)C(=O)NC1CCN(Cc2ccc(O)cc2)C1", "note": "(stereo not given in full)", "inhibition": -1}, {"smiles": "CCCC/C=C(\\Cl)c1ccc(O)c2c1C[C@H]1C[C@H]3[C@H](N(C)C)C(=O)C(C(N)=O)=C(O)[C@@]3(O)C(=O)C1=C2O", "inhibition": -4}, {"smiles": "CCC[C@@H]([C@@H](CC(C)C)C(=O)N[C@@H](CCCNc1nccc(C(F)(F)F)n1)C(=O)Nc1nccs1)N(O)C=O", "inhibition": 8}, {"smiles": "CCc1cc(NC2CCN(C)CC2)nc(Nc2cccc(OC)c2)n1", "inhibition": -6}, {"smiles": "COCCNCc1cccc(-c2ccc3c(Nc4ccc(F)cc4Cl)ccnc3c2)c1", "inhibition": 3}, {"smiles": "O=C(/C=C/c1ccc(Cl)c(Cl)c1)NCCCCCN1CCC(c2c[nH]c3ccccc23)CC1", "inhibition": -2}, {"smiles": "O=C(C=Cc1ccc(Cl)c(Cl)c1)NCCCCCN1CCCC(CCCNC(=O)c2cccs2)C1", "note": "(stereo not given)", "inhibition": 1}, {"smiles": "CO/C(=C\\C=C\\c1cc2cc(Cl)c(Cl)cc2[nH]1)C(=O)NCCCN1CCN(c2cccc(OC)c2)CC1", "inhibition": 0}, {"smiles": "CCOC(=O)NCC(=O)Nc1cccc(-c2cccc(-c3nc4c(C)cccc4[nH]3)c2)c1", "inhibition": 1}, {"smiles": "CCN(CCCN1CCCCC1)c1cc(C)nc(Nc2ccc(C)cc2C)n1", "inhibition": 6}, {"smiles": "COc1ccc2nccc([C@@H](O)CN3CCC(NCCNc4ccccn4)CC3)c2c1", "inhibition": -4}, {"smiles": "CN1CCN(c2ccc(Cl)cc2NC(=O)C2COc3ccccc3O2)CC1", "note": "(stereo not given)", "inhibition": 2}, {"smiles": "COc1ccc(Nc2nccc(NCCNC(=O)Nc3ccccc3F)n2)cc1", "inhibition": 1}, {"smiles": "Cc1noc(C)c1C(=O)N1CCc2cc3nccc(N4CCN5CCC[C@H]5C4)c3cc21", "inhibition": -5}, {"smiles": "O=C(N1CCN(c2ccc(C(F)(F)F)cc2[N+](=O)[O-])CC1)C(Cl)(Cl)Cl", "inhibition": 0}]}, {"tested_on": "not listed separately", "assay": "inhibition of 3D7 malaria parasite growth – strain 3D7 (AID 2306);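 also: 0% = DMSO wells and 100% = chloroquine plus artemisinin control wells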", "details": "P. falciparum 3D7 erythrocytic growth, LDH absorbance, 72 h; at 2 µM; stronger effect = higher value", "values": [{"smiles": "Nc1nc(N)c2c(ccn2Cc2cc3c(cc2Cl)OCO3)n1", "growth inhibition": "98% (active)"}, {"smiles": "O=C(Nc1ccc(S(=O)(=O)NCCCN2CCOCC2)cc1)c1cc(-c2ccccc2)n[nH]1", "growth inhibition": "82% (active)"}, {"smiles": "Cn1nc(-c2cccc(CN[C@@H]3CCc4ccc(O)cc43)c2)c2cnc(NCCCN3CCCC3)nc21", "growth inhibition": "101% (active)"}, {"smiles": "CCOc1ccc2c(NN=Cc3c4ccccc4cc4ccccc34)cc(C)nc2c1", "growth inhibition": "90% (active)"}, {"smiles": "Cc1[nH]c(C)c([N+](=O)[O-])c(=O)c1-c1ccc(Oc2ccccc2)cc1", "growth inhibition": "98% (active)"}, {"smiles": "O=C(Cc1cnc[nH]1)Nc1cccc(-c2ccc(-c3nc4ccc(C(F)(F)F)cc4[nH]3)cc2)c1", "growth inhibition": "102% (active)"}, {"smiles": "O=C(CCc1cnc[nH]1)Nc1cccc(-c2cccc(-c3nc4ccc(C(F)(F)F)cc4[nH]3)c2)c1", "growth inhibition": "101% (active)"}, {"smiles": "Cc1[nH]c(C)c(-c2cccc(-c3ccc(OC(F)(F)F)cc3)c2)c(=O)c1Br", "growth inhibition": "97% (active)"}, {"smiles": "FC(F)(F)c1cccc2c(NN=Cc3ccccc3)ccnc12", "growth inhibition": "101% (active)"}, {"smiles": "Cc1ccc(-n2c(=O)c3c(n4c(SC(C)C)nnc24)-c2ccccc2CC32CCCCC2)cc1", "growth inhibition": "95% (active)"}, {"smiles": "Cc1cccc(-c2nc3[nH]c(=O)cc(NC(=O)C(C)C)n3n2)c1", "growth inhibition": "96% (active)"}, {"smiles": "Cc1noc(-c2ccc(N3CCC(C(=O)N4CCN(C(C)C)CC4)CC3)cc2)n1", "growth inhibition": "95% (active)"}, {"smiles": "Cc1ccc(NC(=S)N2CCCN(CCCCCNC(=O)/C=C/c3ccc(Cl)c(Cl)c3)CC2)cc1Cl", "growth inhibition": "93% (active)"}, {"smiles": "Cc1cc(NC(=O)c2cccs2)ccc1OC1CCN(Cc2ccc(C#N)cc2)CC1", "growth inhibition": "94% (active)"}, {"smiles": "CN(CCCNC(=S)NC12CC3CC(CC(C3)C1)C2)CCCNc1ccnc2cc(Cl)ccc12", "growth inhibition": "100% (active)"}, {"smiles": "Cc1cc(C(=O)Nc2ccc3c(c2)CCN3C2CCN(Cc3cccc4cc[nH]c34)C2)no1", "note": "(stereo not given)", "growth inhibition": "97% (active)"}, {"smiles": "CC(C)CCNCc1ccc(OCc2cccc(C(=O)Nc3ccccc3)c2)c(I)c1", "growth inhibition": "100% (active)"}, {"smiles": "Cc1nc2nc(N)nc(N)c2c(C)c1Cc1c(Cl)cccc1Cl", "growth inhibition": "94% (active)"}, {"smiles": "CC(=O)Nc1ccc(C(=O)Nc2cccc(-c3ccc(-c4nc5ccc(C(F)(F)F)cc5[nH]4)cc3)c2)cn1", "growth inhibition": "101% (active)"}, {"smiles": "CC1(C)N=C(N)N=C(N)N1OCc1cc2ccccc2cc1CON1C(N)=NC(N)=NC1(C)C", "growth inhibition": "92% (active)"}, {"smiles": "Cc1cccc(CNc2nc(C)cc(NCCC(=O)NCCOc3ccccc3)n2)c1", "growth inhibition": "98% (active)"}, {"smiles": "COc1cc2nc(SCCCC#N)n(C3CCCCCC3)c(=N)c2cc1OC", "growth inhibition": "89% (active)"}, {"smiles": "COc1ccc(-c2cccc(NC(=O)c3cccc(C#N)c3)c2)cc1CN(C)CCO", "growth inhibition": "96% (active)"}, {"smiles": "N#Cc1cccc(CNC(=O)c2cccc(Nc3ccnc4ccc(F)cc34)c2)c1", "growth inhibition": "87% (active)"}, {"smiles": "O=C(c1cc2c(s1)-c1cccc(Cl)c1SC2)N1CCN(c2ccncc2)CC1", "growth inhibition": "94% (active)"}, {"smiles": "O=C(Nc1ccc(C(=O)OCC2CCCCC2)cc1)N[C@@H](Cc1ccc(O)cc1)C(=O)NC1CCN(Cc2ccc(O)cc2)C1", "note": "(stereo not given in full)", "growth inhibition": "91% (active)"}, {"smiles": "CCCC/C=C(\\Cl)c1ccc(O)c2c1C[C@H]1C[C@H]3[C@H](N(C)C)C(=O)C(C(N)=O)=C(O)[C@@]3(O)C(=O)C1=C2O", "growth inhibition": "90% (active)"}, {"smiles": "CCC[C@@H]([C@@H](CC(C)C)C(=O)N[C@@H](CCCNc1nccc(C(F)(F)F)n1)C(=O)Nc1nccs1)N(O)C=O", "growth inhibition": "99% (active)"}, {"smiles": "CCc1cc(NC2CCN(C)CC2)nc(Nc2cccc(OC)c2)n1", "growth inhibition": "93% (active)"}, {"smiles": "COCCNCc1cccc(-c2ccc3c(Nc4ccc(F)cc4Cl)ccnc3c2)c1", "growth inhibition": "103% (active)"}, {"smiles": "O=C(/C=C/c1ccc(Cl)c(Cl)c1)NCCCCCN1CCC(c2c[nH]c3ccccc23)CC1", "growth inhibition": "99% (active)"}, {"smiles": "O=C(C=Cc1ccc(Cl)c(Cl)c1)NCCCCCN1CCCC(CCCNC(=O)c2cccs2)C1", "note": "(stereo not given)", "growth inhibition": "89% (active)"}, {"smiles": "CO/C(=C\\C=C\\c1cc2cc(Cl)c(Cl)cc2[nH]1)C(=O)NCCCN1CCN(c2cccc(OC)c2)CC1", "growth inhibition": "100% (active)"}, {"smiles": "CCOC(=O)NCC(=O)Nc1cccc(-c2cccc(-c3nc4c(C)cccc4[nH]3)c2)c1", "growth inhibition": "88% (active)"}, {"smiles": "CCN(CCCN1CCCCC1)c1cc(C)nc(Nc2ccc(C)cc2C)n1", "growth inhibition": "91% (active)"}, {"smiles": "COc1ccc2nccc([C@@H](O)CN3CCC(NCCNc4ccccn4)CC3)c2c1", "growth inhibition": "101% (active)"}, {"smiles": "CN1CCN(c2ccc(Cl)cc2NC(=O)C2COc3ccccc3O2)CC1", "note": "(stereo not given)", "growth inhibition": "99% (active)"}, {"smiles": "COc1ccc(Nc2nccc(NCCNC(=O)Nc3ccccc3F)n2)cc1", "growth inhibition": "85% (active)"}, {"smiles": "Cc1noc(C)c1C(=O)N1CCc2cc3nccc(N4CCN5CCC[C@H]5C4)c3cc21", "growth inhibition": "93% (active)"}, {"smiles": "O=C(N1CCN(c2ccc(C(F)(F)F)cc2[N+](=O)[O-])CC1)C(Cl)(Cl)Cl", "growth inhibition": "101% (active)"}]}]}
